# Screening data from PubChem BioAssay.
# NADH enzymes: inhibition of NAD/NADH coupling enzymes, library profiling | coupled PK/LDH NADH assays, four targets | IC50, µM (top dose mostly 10 µM), without a hit: at the top dose inhibition | 0.02% of 65,000 active;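 active means single-dose screening hits from any of four coupled enzyme assays that gave an IC50 when retested across doses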;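 further: the DPM-DC format reads NADH fluorescence rather than 340 nm absorbance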
# PMK inhibit: S. pneumoniae PMK inhibition; AID 539; inhibition, % at 10 µM; 0.49% of 65,000 active; purified PMK, PK/LDH-coupled NADH absorbance 340 nm;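 active means top-ranked compounds by inhibition in the single 10 µM screen, taking a fixed number of the strongest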;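 further: 0% = full reaction with DMSO carrier and 100% = background rate without enzyme reaction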
# MK inhibit: blocks S. pneumoniae mevalonate kinase; purified MK, PK/LDH-coupled NADH absorbance 340 nm; inhibition, % at 10 µM; 0.48% of 65,000 active;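 active means ranked among the strongest by inhibition in the single 10 µM screen, a fixed top-ranked set picked for dose follow-up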
# A340 absorber: compounds absorbing at 340 nm | compound absorbance at 340 nm, fold over control | fold change at 10 µM | 65,000 tested, under 10 active;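 active means at 10 µM dose, initial 340 nm absorbance at least 2 fold that of control wells; inactive means change under 2 fold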;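 further: initial absorbance extrapolated from kinetic A340 decline of NADH oxidation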
# DPM-DC inhibit: inhibitors of Streptococcus pneumoniae diphosphomevalonate decarboxylase | purified DPM-DC, PK/LDH coupled NADH fluorescence | calls only at 10 µM | 0.49% of 65,000 active;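 active means the 320 compounds with the highest percent inhibition in the single-dose primary screen, excluding strongly autofluorescent ones, cut at about 32% in these data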;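 further: kinetic rate of NADH fluorescence loss reporting ADP formed by the decarboxylase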
# Fluor 339 460: intrinsic fluorescence of library compounds, ex339/em460 – biochemical, MLSMR library, data from DPM-DC assay, artefact control, profiling panel. 5.5% of 65,000 active. compound autofluorescence, ex339/em460 nm, NADH buffer; active compounds read high; 1 = no-compound wells, NADH background. fluorescence fold increase at 10 µM;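 active means at 10 µM, mean starting fluorescence two-fold or more over control wells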;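 further: signal is the first read of a kinetic run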
# Starred values were filed as active, the others as inactive; i = inactive; . = not tested or not shown; + = active, no number. The list is not random: actives were taken first. Their share in the collection is about 6.5%.
SMILES,NADH enzymes,PMK inhibit,MK inhibit,A340 absorber,DPM-DC inhibit,Fluor 339 460
CCOC(=O)CC1C(=O)NCCN1C(=O)Nc1ccccc1 (centres undefined),17%,1,49*,1.1,i,1.1
CC(=O)N1CCc2cc(C(=O)CN3CCCCC3)ccc21,1%,1,2,1.1,i,1.1
CCCn1c(SCC(=O)c2cc(OC)ccc2OC)nnc1C(C)C,9%,13,10,1,i,1.1
Cc1ccc2c(c1)[nH]c1c(=O)n(CCN3CCCCC3)cnc12,6%,11,0,1.1,i,1.7
C=CCSC1=C(C#N)C(c2cccc(OC)c2)CC(=O)N1 (centres undefined),7%,6,15,1,i,1.1
CCN(C)c1ccc(/C=N\n2nnnc2N)cc1,15%,10,9,1.1,i,2.5*
Cc1ccc(-n2nnc3c(SCC(=O)N4CCN(c5ccccc5)CC4)ncnc32)cc1,2%,0,2,1.1,i,1.2
O=C(Nc1ccc2nn(-c3ccccc3)nc2c1)c1ccc2c(c1)OCO2,5%,2,0,1.2,i,2.6*
O=C(c1cccn2c(=O)c3ccc(Cl)cc3nc12)N1CCN(Cc2ccc3c(c2)OCO3)CC1,15%,22,7,1.1,.,4.9*
Cc1ccc(C)c(OCCOCCN2CCOCC2)c1,0%,0,1,1,i,1.1
Cc1ccc2cc(C(c3nnnn3C(C)(C)C)N3CCCC3)c(=O)[nH]c2c1C (centres undefined),7%,7,8,1,i,1.4
Cc1cc(C)n(-c2nc3ccccc3[nH]c2=O)n1,11%,17,3,1.1,i,2.8*
COc1ccc(-c2ccc(-c3noc(C4CCCCC4)n3)c(OC)n2)cc1,8%,10,6,1.1,.,3.7*
CS(=O)(=O)n1nc(C(=O)N2CCOCC2)nc1N,7%,16,6,1,i,1.1
O=c1[nH]c(Nc2ccccc2)cc2ccccc12,8%,10,2,1,.,3.4*
C=CCN(C)CCCNC(=O)/C=N/O,4%,8,4,1,i,1.1
O=c1[nH]c2cc3c(cc2cc1C(c1nnnn1Cc1ccccc1)N1CCN2CCCC2C1)OCCO3 (centres undefined),5%,0,9,1.1,.,4.7*
Cc1nc2nc(-c3ccco3)nn2c(C)c1Cl,13%,12,13,1.1,.,4*
O=C(Nc1ccc(Cl)cn1)C1CCCN1S(=O)(=O)c1ccccc1 (centres undefined),7%,7,3,1,i,1
CCOc1ccc(N2CC(C(=O)Nc3ncccc3C)CC2=O)cc1 (centres undefined),2%,1,5,1,i,1.1
N#Cc1nc(-c2cccs2)oc1NCc1ccco1,2%,0,4,1.1,.,2.2*
CN(C)c1ccc(C=NCCC2(O)CCOC(C)(C)C2)cc1 (centres undefined),4%,5,7,1.1,i,1
CCc1nnc2sc(-c3ccc(NC(=O)c4ccc5c(c4)OCCO5)cc3)nn12,4%,0,8,1.1,.,3.9*
COCCn1c(=NC(=O)CSCC(=O)Nc2cc(C)on2)sc2cc(C(=O)OC)ccc21,5%,9,2,1.2,i,1.2
CCOc1cc2[nH]c(=O)n(CC3CCC(C(=O)NCCCOC)CC3)c(=O)c2cc1OCC (centres undefined),0%,0,0,1,i,2.1*
SMILES,NADH enzymes,PMK inhibit,MK inhibit,A340 absorber,DPM-DC inhibit,Fluor 339 460
CCCN1CCN(C(c2cc3cc(OCC)ccc3[nH]c2=O)c2nnnn2C2CCCCC2)CC1 (centres undefined),5%,6,4,1,.,4.3*
CCOC(=O)c1[nH]c(C)c(/C(O)=C2\C(=O)C(=O)N(CCCN(C)C)C2c2cccnc2)c1C (centres undefined),6%,9,10,1.1,i,1
N#Cc1nc(-c2cccs2)oc1NCc1ccccc1Cl,4%,6,2,1,.,2.4*
Cc1ccc2[nH]c(=O)c3cc(C(=O)N(C)Cc4ccco4)sc3c2c1,3%,6,0,1.1,.,2.2*
CCCc1cc(=O)oc2cc(C)c(CN3CCCC3)c(O)c12,2%,1,6,1.1,i,1.2
CC(C)NC(=O)C1(O)c2ccccc2NC(=O)N1c1ccc(Cl)c(Cl)c1 (centres undefined),5%,6,8,0.97,i,0.98
Cc1csc2ncc(C(=O)NCc3ccccc3Cl)c(=O)n12,4%,1,6,1.2,.,2.1*
CCOC(=O)C1=C(N)OC2=C(C(=O)CCC2)C1c1ccc(C)s1 (centres undefined),15%,37*,1,1,i,1.1
c1coc(C2Nc3ccccc3-c3nc4ccccc4n32)c1 (centres undefined),6%,11,1,1.1,.,2.3*
COc1ccccc1NC(=O)c1cc(Sc2nncn2C)nc2ccccc12,1%,3,0,1.1,i,1.1
CCOC(=O)c1cn(CC)c2cc(N3CCOCC3)c(F)cc2c1=O,4%,16,9,1,.,2.3*
CCOC(=O)COc1ccc2c(c1)C(=O)CC(C)(c1cccnc1)O2 (centres undefined),7%,14,0,1.1,.,4.8*
CCN(CC)c1nc(N2CCOCC2)c(C#N)c2c1CN(C)CC2,6%,2,17,1.1,i,1.1
CCCC(=O)Nc1cccc(-c2nc3ccccc3o2)c1,2%,2,5,1.1,i,1.1
C=CCn1c(=O)c(C#N)cc2c(=O)n3ccccc3nc21,7%,13,0,1.1,.,4.8*
COc1ccc(-c2cc3nc4c(c(=O)n3[nH]2)CCC4)cc1,7%,0,13,1,.,2.1*
Cc1c(OCC(=O)OC(C)C)ccc2c3c(c(=O)oc12)CCC3,6%,4,5,1.1,i,1.8
O=C(CN(C1CCCCC1)S(=O)(=O)c1ccc(Cl)cc1)NCCCO,1%,0,3,1,i,1.1
COc1cc(OC)c(C2C3=C(CCCC3=O)Nc3nc4ccccc4n32)cc1OC (centres undefined),7%,12,8,1.1,i,1.1
CCn1cc(C(=O)O)c(=O)c2cc(F)c(N3CCN(C(=O)Nc4ccccc4)CC3)cc21,4%,0,0,1,i,1.7
CCCCC(=O)Nc1ccc(C(N)=O)cc1,17%,0,6,0.99,+,1.1
c1ccc2sc(SCc3ccc(-c4nnco4)cc3)nc2c1,14%,30*,5,1,i,1
COc1ccc(N2CCN(C(=O)c3ccc(OCC4CCCO4)cc3)CC2)cc1 (centres undefined),1%,0,2,1,i,1.1
Nc1cc(S(=O)(=O)C(F)(F)F)ccc1C(=O)O,0%,0,0,1,i,1.2
COCCCn1c(-c2ccc(OC)cc2)nc2nc3ccccc3nc21,2%,3,0,1.1,.,4*
Cc1ccc(CN2CC34C=CC(O3)C(C(=O)NCc3ccc5c(c3)OCO5)C4C2=O)cc1 (centres undefined),3%,0,9,1.1,i,1.1
N#CCCNc1ccc(OCCC#N)cc1,1%,0,3,1,i,1.1
Cn1c(=O)cc(OCC(=O)N2CCC(N3CCCCC3)CC2)c2ccccc21,2%,5,0,1.1,i,1.1
